Test [1] is described as follows: qHTS assay to identify aromatase inhibitors - cell viability counter screen (AID 743084;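 also: cells stimulated with testosterone during compound exposure; % is scaled to controls: 0 for no effect and ±100 for the full control effect; nearly all actives have a fitted effect of over 55% in size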). (Quantitative high-throughput screening tests each substance at several concentrations.)
The target of test [2] is Aryl hydrocarbon receptor (Homo sapiens) (UniProt P35869). Kind of test: qHTS assay to identify small molecule that activate the aryl hydrocarbon receptor (AhR) signaling pathway (AID 743085). Also: nearly all actives have a fitted effect of over 15% in size. Also: potency is read from the fitted curve at half-maximal effect. In outline:
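Luminescence (ONE-Glo) from a dioxin-responsive-element luciferase reporter in HG2L7.5c1 HepG2 cells after 24 hr compound exposure at 37C; viability measured by CellTiter-Fluor fluorescence beforehand.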

The nature of test [3]: qHTS assay to identify small molecule that activate the aryl hydrocarbon receptor (AhR) signaling pathway - cell viability counter screen (AID 743086).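 Also: HepG2 liver cells carrying the AhR DRE luciferase reporter; series mostly up to about 70 µM; % is scaled to controls: 0 for no effect and ±100 for the full control effect; nearly all actives have a fitted effect of over 45% in size.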 The procedure, abridged:
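HepG2-AhR-luc (HG2L7.5c1) cells, 4000/well, were preincubated 5 h at 37C, exposed to compound in qHTS format for 24 hr at 37C, then given CellTiter-Fluor for 30 min; viability was read as fluorescence in the reporter wells.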

In test [4] the target is Peroxisome proliferator-activated receptor gamma (Homo sapiens) (UniProt P37231). Kind of test: qHTS assay to identify small molecule agonists of the peroxisome proliferator-activated receptor gamma (PPARg) signaling pathway (AID 743094; active = well fitted activation curve with a large enough effect in the signal ratio in the repeat runs, not every such curve was filed as active; the % refers to the signal ratio; also: % is scaled to controls: 0 for no effect and ±100 for the full control effect). In outline: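 Following 5 h plating at 37C, PPARg-bla HEK293H cells receive compound or DMSO for 17 h; fluorescence intensity is recorded after LiveBLAzer B/G loading for 1 h at room temperature.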
Peroxisome proliferator-activated receptor gamma (Homo sapiens), sequence (P37231 whole entry, looked up): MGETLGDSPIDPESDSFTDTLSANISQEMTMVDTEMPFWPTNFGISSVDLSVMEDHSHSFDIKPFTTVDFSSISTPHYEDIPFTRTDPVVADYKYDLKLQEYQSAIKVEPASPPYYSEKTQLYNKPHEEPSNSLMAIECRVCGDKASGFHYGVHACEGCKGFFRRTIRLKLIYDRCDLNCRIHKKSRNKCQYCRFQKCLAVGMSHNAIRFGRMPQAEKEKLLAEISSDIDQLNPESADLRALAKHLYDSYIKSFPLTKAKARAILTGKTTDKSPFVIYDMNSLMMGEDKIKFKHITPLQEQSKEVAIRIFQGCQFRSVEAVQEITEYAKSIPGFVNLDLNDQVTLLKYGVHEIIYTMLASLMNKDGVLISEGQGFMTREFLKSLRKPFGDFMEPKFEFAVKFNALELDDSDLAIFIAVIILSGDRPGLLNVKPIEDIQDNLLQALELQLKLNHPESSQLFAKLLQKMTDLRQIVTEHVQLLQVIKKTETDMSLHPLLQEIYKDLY

Test [5] can be described thus: qHTS assay to identify small molecule antagonists of the peroxisome proliferator-activated receptor gamma (PPARg) signaling pathway - cell viability counter screen (AID 743194). Also: % is scaled to controls: 0 for no effect and ±100 for the full control effect; nearly all actives have a fitted effect of over 55% in size. The conditions noted are these: Potency: co-treated with 50 nM rosiglitazone. The procedure, abridged:
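PPARg-UAS-bla HEK293H cells were plated, rested 5 h at 37 C, then treated with compounds plus rosiglitazone (50 nM final) for 17 h at 37 C; viability was then read by CellTiter-Glo luminescence after 30 min at room temperature.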

Test [6] in a line: qHTS assay for small molecule agonists of the antioxidant response element (ARE) signaling pathway (AID 743202; active = well fitted activation curve with a large enough effect in the signal ratio in the repeat runs, not every such curve was filed as active; the % refers to the signal ratio; also: % is scaled to controls: 0 for no effect and ±100 for the full control effect). In outline: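 Read-out: LiveBLAzer B/G FRET substrate fluorescence after 2 h at room temperature, following 16 h compound treatment at 37 C of HepG2 cells carrying an ARE-driven beta-lactamase reporter.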
The nature of test [7]: qHTS assay for small molecule agonists of the antioxidant response element (ARE) signaling pathway - cell viability counter screen (AID 743203; calls by dose curve; also: % is scaled to controls: 0 for no effect and ±100 for the full control effect; nearly all actives have a fitted effect of over 55% in size). In outline:
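Compounds in DMSO were pinned onto ARE-bla HepG2 cells plated 5 hrs earlier at 2,000 cells/well. Sixteen hours later at 37C/5% CO2, CellTiter-Glo was added and luminescence measured after 30 min at room temperature.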

The nature of test [8]: qHTS assay for small molecule activators of the heat shock response signaling pathway - cell viability counter screen (AID 743209). Also: % is scaled to controls: 0 for no effect and ±100 for the full control effect; nearly all actives have a fitted effect of over 50% in size. The procedure, abridged: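 Counter screen for cytotoxicity in HeLa HSE-bla reporter cells. Treatment was 5 h at 37 C; viability was detected by luminescent ATP assay (CellTiter-Glo) in the same wells as the beta-lactamase read.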
A short description of test [9]: qHTS assay for small molecule activators of the heat shock response signaling pathway (AID 743210; active = well fitted activation curve with a large enough effect in the signal ratio in the repeat runs, with a control signal flat, not every such curve was filed as active; the % refers to the signal ratio; also: series mostly up to about 63 µM; % is scaled to controls: 0 for no effect and ±100 for the full control effect). In outline:
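HSE-bla HeLa cells (beta-lactamase reporter under heat shock response elements) were exposed to compounds for 5 h at 37 C, then loaded with LiveBLAzer B/G FRET substrate for 2.5 h at room temperature before fluorescence reading.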

A short description of test [10]: qHTS assay to identify small molecule agonists of the peroxisome proliferator-activated receptor delta (PPARd) signaling pathway - cell viability counter screen (AID 743211). Also: % is scaled to controls: 0 for no effect and ±100 for the full control effect; nearly all actives have a fitted effect of over 55% in size. The procedure, abridged: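 Viability was measured as CellTiter-Glo luminescence (30 min, room temperature) in the same wells as the beta-lactamase readout. GeneBLAzer PPARd UAS-bla HEK293H cells received compound after 5 h plating and were incubated 17 h at 37 C.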

Test [11] concerns the target Peroxisome proliferator-activated receptor delta (Homo sapiens) (UniProt Q03181). Kind of test: qHTS assay to identify small molecule agonists of the peroxisome proliferator-activated receptor delta (PPARd) signaling pathway (AID 743212; calls by dose curve; also: % is scaled to controls: 0 for no effect and ±100 for the full control effect). In outline:
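GeneBLAzer PPARd UAS-bla HEK293H cells (beta-lactamase reporter under UAS control), plated and rested 5 h at 37 C, then exposed to compounds in DMSO at 37 C; LiveBLAzer B/G FRET substrate added, 2 h room temperature, fluorescence read.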

The nature of test [12]: qHTS assay to identify small molecule antagonists of the peroxisome proliferator-activated receptor delta (PPARd) signaling pathway - cell viability counter screen (AID 743213). Also: % is scaled to controls: 0 for no effect and ±100 for the full control effect; nearly all actives have a fitted effect of over 50% in size. The procedure, abridged:
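Agonist-stimulated (L165041, 300 nM final) HEK293H PPARd UAS-bla cells are exposed to compounds for 17 h at 37 C, and ATP-based luminescence (CellTiter-Glo) from the same wells reports cytotoxicity.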

The target of test [13] is Peroxisome proliferator-activated receptor delta (Homo sapiens) (UniProt Q03181). Kind of test: qHTS assay to identify small molecule antagonists of the peroxisome proliferator-activated receptor delta (PPARd) signaling pathway (AID 743215; active = well fitted inhibition curve with a large enough effect in the signal ratio in the repeat runs, not every such curve was filed as active; the % refers to the signal ratio). In outline:
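With L165041 present at 300 nM final, compounds were incubated 17 h at 37 C on PPARd UAS-bla HEK293H cells. A FRET-based beta-lactamase substrate was then applied for 2 h at room temperature and fluorescence intensity recorded.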

A short description of test [14]: qHTS assay to identify small molecule agonists of the farnesoid-X-receptor (FXR) signaling pathway - cell viability counter screen (AID 743218). Also: % is scaled to controls: 0 for no effect and ±100 for the full control effect; nearly all actives have a fitted effect of over 45% in size. The procedure, abridged: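 After 16 h at 37 C with test compounds, FXR-bla HEK 293T cells were given LiveBLAzer B/G substrate for 2 h at RT and then CellTiter-Glo; luminescence was taken after 30 min.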
Test [15] can be described thus: qHTS assay to identify small molecule antagonists of the farnesoid-X-receptor (FXR) signaling pathway - cell viability counter screen (AID 743221; active = well fitted cell-killing curve with a large enough effect in the repeat runs, not every such curve was filed as active; also: % is scaled to controls: 0 for no effect and ±100 for the full control effect; nearly all actives have a fitted effect of over 50% in size). In outline: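 Cytotoxicity counter screen run in the FXR-bla reporter wells: HEK 293T cells exposed to compound with 50 uM (final) chenodeoxycholic acid for 16 h, 37 C, then viability measured by CellTiter-Glo luminescence after 30 min, room temperature.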

Test [16] deals with Peroxisome proliferator-activated receptor gamma (Homo sapiens) (UniProt P37231). Kind of test: qHTS assay to identify small molecule antagonists of the peroxisome proliferator-activated receptor gamma (PPARg) signaling pathway (AID 743191; calls by dose curve; also: potency is read from the fitted curve at half-maximal effect; nearly all actives have a fitted effect of over 30% in size). The procedure, abridged: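 GeneBLAzer PPARg UAS-bla HEK293H cells carrying a UAS-driven beta-lactamase reporter were plated at 3000 cells/well, preincubated 5 h at 37C, then given compound for 17 h at 37C; LiveBLAzer B/G FRET substrate was read after 1 h at room temperature.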

The target in test [17] is Bile acid receptor (Homo sapiens) (UniProt Q96RI1). Kind of test: qHTS assay to identify small molecule antagonists of the farnesoid-X-receptor (FXR) signaling pathway (AID 743217; active = well fitted inhibition curve with a large enough effect in the signal ratio in the repeat runs, not every such curve was filed as active; the % refers to the signal ratio; also: % is scaled to controls: 0 for no effect and ±100 for the full control effect). The procedure, abridged: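 In this cell-based antagonist screen, inhibition of CDCA-driven (50 uM final) UAS-beta-lactamase expression in HEK 293T cells was measured by FRET fluorescence following 16 h compound exposure at 37 °C.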
Bile acid receptor (Homo sapiens), sequence (Q96RI1 whole entry, looked up): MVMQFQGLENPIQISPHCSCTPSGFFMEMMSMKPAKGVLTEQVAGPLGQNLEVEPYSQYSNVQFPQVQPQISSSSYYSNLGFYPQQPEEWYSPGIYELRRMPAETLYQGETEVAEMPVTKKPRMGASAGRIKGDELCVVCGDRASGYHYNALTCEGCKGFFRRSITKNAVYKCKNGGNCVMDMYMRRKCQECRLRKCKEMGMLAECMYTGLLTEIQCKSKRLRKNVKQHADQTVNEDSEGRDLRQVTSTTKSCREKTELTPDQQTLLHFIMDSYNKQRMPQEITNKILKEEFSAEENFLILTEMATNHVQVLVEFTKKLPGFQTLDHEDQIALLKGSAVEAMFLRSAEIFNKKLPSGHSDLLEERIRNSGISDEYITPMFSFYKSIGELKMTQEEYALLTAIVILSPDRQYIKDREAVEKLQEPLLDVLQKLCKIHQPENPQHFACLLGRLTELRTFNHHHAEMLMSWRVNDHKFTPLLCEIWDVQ

For test [18] the target is unchanged. Kind of test: qHTS assay to identify small molecule agonists of the farnesoid-X-receptor (FXR) signaling pathway (AID 743220; active = well fitted activation curve with a large enough effect in the signal ratio in the repeat runs, not every such curve was filed as active; the % refers to the signal ratio; also: % is scaled to controls: 0 for no effect and ±100 for the full control effect). In outline:
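Beta-lactamase reporter under UAS control in GeneBLAzer FXR HEK 293T cells (5000/well) measured with LiveBLAzer FRET substrate after 2 h at room temperature. Compound exposure lasted 16 h at 37C.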

In test [19] the target is Vitamin D3 receptor (Homo sapiens) (UniProt P11473). Kind of test: qHTS assay to identify small molecule agonists of the vitamin D receptor (VDR) signaling pathway (AID 743222; calls by dose curve; also: % is scaled to controls: 0 for no effect and ±100 for the full control effect). In outline:
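VDR-bla cells were seeded, left 4 h, treated with compounds in DMSO for 16 h, incubated 2 h at RT with B/G FRET substrate, and read for fluorescence.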

For test [20] the target is unchanged. Kind of test: qHTS assay to identify small molecule antagonists of the vitamin D receptor (VDR) signaling pathway (AID 743223; active = well fitted inhibition curve with a large enough effect in the signal ratio in the repeat runs, not every such curve was filed as active; the % refers to the signal ratio; also: % is scaled to controls: 0 for no effect and ±100 for the full control effect). The procedure, abridged: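 Antagonist mode: compound added to VDR-bla cells alongside agonist 1alpha,25-dihydroxyvitamin D3 (3 nM final), incubation 16 h at 37C. Read-out is LiveBLAzer FRET fluorescence, 2 h at room temperature.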

Results filed as inconclusive are left out. Values without a mark were called inactive. Activity calls are given as the source filed them. Unless noted, calls follow the shape of the dose curve; as a rule, active = well fitted curve in the direction sought with a large enough effect in the repeat runs; inconclusive = weak or mixed curves; inactive = no such curve, though single readings can be large; an effect the other way counts as inactive or inconclusive.

Aryl hydrocarbon receptor (Homo sapiens), sequence (P35869 whole entry, looked up): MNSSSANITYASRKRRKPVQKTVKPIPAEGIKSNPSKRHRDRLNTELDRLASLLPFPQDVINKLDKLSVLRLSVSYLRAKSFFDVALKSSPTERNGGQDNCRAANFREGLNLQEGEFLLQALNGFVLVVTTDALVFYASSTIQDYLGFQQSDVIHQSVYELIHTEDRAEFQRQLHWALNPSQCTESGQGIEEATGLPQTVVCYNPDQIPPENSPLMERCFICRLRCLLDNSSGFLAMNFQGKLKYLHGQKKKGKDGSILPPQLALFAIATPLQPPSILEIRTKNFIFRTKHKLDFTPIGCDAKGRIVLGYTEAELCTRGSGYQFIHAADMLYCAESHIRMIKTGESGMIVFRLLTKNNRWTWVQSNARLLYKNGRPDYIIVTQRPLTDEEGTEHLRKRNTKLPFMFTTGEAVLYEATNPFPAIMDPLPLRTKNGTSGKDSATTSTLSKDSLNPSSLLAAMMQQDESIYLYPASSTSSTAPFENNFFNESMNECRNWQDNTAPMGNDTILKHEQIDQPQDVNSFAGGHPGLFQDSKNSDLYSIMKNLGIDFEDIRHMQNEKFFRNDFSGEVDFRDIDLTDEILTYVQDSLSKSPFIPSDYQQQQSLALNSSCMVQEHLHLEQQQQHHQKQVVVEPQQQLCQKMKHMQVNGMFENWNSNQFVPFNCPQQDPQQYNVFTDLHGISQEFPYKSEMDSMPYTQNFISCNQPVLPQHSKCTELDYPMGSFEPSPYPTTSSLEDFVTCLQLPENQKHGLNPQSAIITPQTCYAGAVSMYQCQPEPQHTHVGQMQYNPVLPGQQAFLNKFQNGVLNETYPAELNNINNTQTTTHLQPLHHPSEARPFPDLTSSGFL
Vitamin D3 receptor (Homo sapiens), sequence (P11473 whole entry, looked up): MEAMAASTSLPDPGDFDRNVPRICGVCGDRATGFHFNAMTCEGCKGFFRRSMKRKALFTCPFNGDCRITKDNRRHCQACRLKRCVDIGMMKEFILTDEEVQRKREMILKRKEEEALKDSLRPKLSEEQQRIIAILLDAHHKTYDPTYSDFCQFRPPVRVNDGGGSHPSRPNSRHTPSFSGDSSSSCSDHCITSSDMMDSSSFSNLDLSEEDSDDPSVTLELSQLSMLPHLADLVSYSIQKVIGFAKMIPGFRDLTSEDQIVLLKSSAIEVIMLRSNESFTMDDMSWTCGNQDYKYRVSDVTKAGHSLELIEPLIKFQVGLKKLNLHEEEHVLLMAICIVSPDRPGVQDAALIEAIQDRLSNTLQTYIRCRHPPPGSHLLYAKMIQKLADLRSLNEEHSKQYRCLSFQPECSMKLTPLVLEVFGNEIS
Peroxisome proliferator-activated receptor delta (Homo sapiens), sequence (Q03181 whole entry, looked up): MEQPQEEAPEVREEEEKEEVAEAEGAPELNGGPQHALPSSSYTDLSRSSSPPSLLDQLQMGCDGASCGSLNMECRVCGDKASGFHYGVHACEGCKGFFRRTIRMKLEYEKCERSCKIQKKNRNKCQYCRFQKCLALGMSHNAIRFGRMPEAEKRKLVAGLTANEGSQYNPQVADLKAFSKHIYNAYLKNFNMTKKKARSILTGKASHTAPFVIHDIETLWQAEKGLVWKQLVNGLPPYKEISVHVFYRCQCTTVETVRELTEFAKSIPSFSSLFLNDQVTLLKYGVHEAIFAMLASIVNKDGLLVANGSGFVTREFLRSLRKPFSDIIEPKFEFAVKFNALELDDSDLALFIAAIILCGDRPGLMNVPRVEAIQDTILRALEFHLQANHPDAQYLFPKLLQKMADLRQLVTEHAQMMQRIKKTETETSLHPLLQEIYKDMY

For the compound `NCC(CC(=O)O)c1ccc(Cl)cc1` (configuration not stated), the Potency entry in [1], in test [2], in [3] and in test [4] was “inactive” each time. Moreover, the activity change, negative = cytotoxicity in [5] was -16.4% [at 0.55 µM]; in [8], 1.94% [at 0.55 µM]; in [10] it was -0.324% [at 0.55 µM]; in test [15], 3.53% [at 0.55 µM]. Moreover, the activation is -5.3% [at 0.756 µM] in test [6], -1.61% [at 0.55 µM] in test [9] and 1.99% [at 0.55 µM] in test [11]. Besides, the viability change, negative = cytotoxic in test [7] is 4.15% [at 0.756 µM]; in test [12], -11.6% [at 0.575 µM]; in [14], 0.276% [at 0.55 µM]. The ratio activity, negative = inhibition in test [13] is -0.236% [at 0.575 µM].

With `CC1(C)CCC(Cc2ccc(Cl)cc2)C1(O)Cn1cncn1` (configuration not stated), the Potency result in [1], in test [2], in [3], in [8], in [10] and in test [12] was “inactive” in each case. The Potency entry in [13], in test [17], in [14] and in test [15] was “inactive” throughout. Moreover, in [16], the Potency is 49 µM (active). The result in test [9], in [11], in test [18], in [19] and in [20] was inactive.

Consider `CC(=O)CCC(C)=O`, for which the Potency entry in test [1], in [2], in test [3], in [4], in test [5] and in test [6] was “inactive” each time. For the same compound, the Potency entry in [7], in test [10], in [12], in [14] and in test [15] was “inactive” throughout. Besides, the call in [9], in [11] and in [19] was inactive.

Consider `CCOP(=S)(OCC)SCSCC`, for which the Potency entry in test [1], in [2], in test [3], in test [4], in test [5] and in test [6] was “inactive” in each case. The Potency result in [7], in [8], in test [10], in test [12], in test [13] and in test [17] was “inactive” in each case. For the same compound, the Potency result in test [14] and in test [15] was “inactive” in each case. Besides, the compound was classed as inactive in test [9], in test [11], in test [18] and in test [19].

In the case of `CS/C(C)=N/OC(=O)N(C)SN(C)C(=O)O/N=C(\C)SC`, the Potency result in [1], in test [2], in test [3], in [4], in test [5] and in test [6] was “inactive” throughout. Moreover, the Potency result in [7], in [8], in test [10], in test [12], in [17] and in [14] was “inactive” in each case. Besides, the Potency result in [15] is “inactive”. Moreover, the result in test [11] and in test [18] was inactive.

Turning to `CNC(C)Cc1ccccc1OC` (configuration not stated), the Potency entry in [1], in test [2], in test [3], in [4], in [5] and in test [6] was “inactive” each time. In addition, the Potency result in [7], in [8], in test [10], in test [12], in [13] and in test [15] was “inactive” in each case. Also, the compound was called inactive in test [9], in test [11], in [19] and in test [20].

With `CCOC(=O)C(Cl)C(C)=O` (configuration not stated), the Potency result in [1], in test [2], in test [3], in test [4], in [5] and in test [6] was “inactive” throughout. Also, the Potency result in test [7], in test [8], in test [10], in [12], in test [14] and in test [15] was “inactive” throughout. In addition, the compound was called inactive in test [9] and in test [19].

With `O=C1c2ccccc2C(=O)C1C(=O)C(c1ccccc1)c1ccccc1`, the Potency result in test [1], in test [3], in [4], in test [7], in [8] and in [12] was “inactive” throughout. For the same compound, the Potency entry in test [15] was “inactive”. Also, in test [2], the Potency is 29.8 µM (active). For the same compound, the result in test [9] was inactive.

For the compound `C=CC(=O)OCC(C)C`, the Potency result in test [1], in test [2], in [3], in test [4], in test [5] and in test [7] was “inactive” each time. Further, the Potency entry in [8], in test [10], in test [12], in test [13], in test [14] and in test [15] was “inactive” throughout. The call in test [11], in test [19] and in test [20] was inactive.

(Values after PubChem BioAssay (Tox21).)
